Assay outcomes (PubChem BioAssay)
Only some compounds are listed: those with a hit (about 7.3% of all), similar ones and a draw of the others.
FLuc modulator = qHTS profiling assay for firefly luciferase inhibitor/activator using purifed enzyme and Km concentrations of substrates (counterscreen for miR-21 project); 360,000 tested, 6.9% active; purified FLuc, Km substrates, luminescence inhibition; Luciferin 4-monooxygenase (Photinus pyralis), P08659; Potency, µM (highest dose often 57.5 µM), for the others: at the top dose activity change, negative = inhibition, actives largely listed as inhibitors;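 note: plate controls were vehicle for no effect and reference inhibitor for full effect; nearly all actives have a fitted effect of over 55% in size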
Target sequence (P08659 whole entry, looked up): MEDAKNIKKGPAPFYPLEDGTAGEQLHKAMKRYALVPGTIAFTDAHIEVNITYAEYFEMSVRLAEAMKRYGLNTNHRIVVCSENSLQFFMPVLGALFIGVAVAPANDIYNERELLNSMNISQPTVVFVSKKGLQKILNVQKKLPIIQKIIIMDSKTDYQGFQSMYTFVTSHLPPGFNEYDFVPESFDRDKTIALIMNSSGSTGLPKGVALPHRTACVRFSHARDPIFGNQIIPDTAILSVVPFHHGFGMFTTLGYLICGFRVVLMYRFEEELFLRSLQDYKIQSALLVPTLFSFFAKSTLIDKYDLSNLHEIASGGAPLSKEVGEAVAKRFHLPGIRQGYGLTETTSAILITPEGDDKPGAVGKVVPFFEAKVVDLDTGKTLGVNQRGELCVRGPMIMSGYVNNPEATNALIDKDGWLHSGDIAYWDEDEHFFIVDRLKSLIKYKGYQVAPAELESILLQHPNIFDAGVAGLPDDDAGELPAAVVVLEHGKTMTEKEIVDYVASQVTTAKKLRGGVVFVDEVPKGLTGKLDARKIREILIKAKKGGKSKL
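Biochemical qHTS of compounds, final roughly 60 µM downward over six points, against 10 nM purified firefly luciferase using Km concentrations of substrates (10 uM D-luciferin, 10 uM ATP) in Tris acetate pH 7.5 buffer; luminescence output.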
NPC1 promoter act = qHTS Assay for NPC1 Promoter Activators; Potency, µM (doses to about 9.22 µM), inactives show at the highest dose activation, most hits filed as activators; 320,000 tested, 2.4% active; AID 485313, 2010; Huh7 NPC1 promoter luciferase reporter, 24 h; note: % of control where 0% means no effect; nearly all actives have a fitted effect of over 60% in size
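Huh7 reporter cells (NPC1 promoter driving luciferase) are dosed with compound for 24 h at 37 °C, 5% CO2; luciferase detection reagent is then added and luminescence measured after 10 min at ambient temperature.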
Rab9 prom act = qHTS Assay for Rab9 Promoter Activators. Huh7 Rab9 promoter-luciferase reporter, luminescence, 24 h. Potency, µM (doses to about 9.22 µM), without a hit: top-dose activation, negative = inhibition, most hits filed as activators. 320,000 tested, 2.8% active; note: % of control where 0% means no effect; nearly all actives have a fitted effect of over 60% in size
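Huh7 cells stably carrying a Rab9 promoter-luciferase reporter, 1500 cells per well in OP-MEM I with 10% FBS, treated with compound 24 hours at 37C. Luciferase activity read by luminescence after 10 minutes with Amplite reagent.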
ELG1 genotox = qHTS screen for small molecules that induce genotoxicity in human embryonic kidney (HEK293T) cells expressing luciferase-tagged ELG1. HEK293T ELG1-luciferase reporter, luminescence, 16 h. Potency, µM (titrated, usually from 46 µM), for inactives: at the top dose activity change, positive = activation, actives largely listed as activators. 330,000 tested, 1.3% active; note: % of control where 0% means no effect; nearly all actives have a fitted effect of over 60% in size
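Step 1: seed 2,000 HEK293T ELG1-luciferase cells per well. Step 2: add compound or DMSO, incubate 16 hr at 37 °C. Step 3: ONE-Glo, 30 min at room temperature, read luminescence.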
Luc counter = Counterscreen for Luciferase (Kinase-Glo TM) Inhibition; Kinase-Glo luciferase, ATP luminescence, 8 min; Luciferin 4-monooxygenase (Photuris pensylvanica), Q27757; AID 1379, 2008; 200,000 tested, 0.28% active; Potency, µM (top dose mostly 38.3 µM), inactives show at the highest dose activity change, negative = inhibition, actives largely listed as inhibitors; note: % is set by controls: 0 for no effect and ±100 for the full control effect; nearly all actives have a fitted effect of over 60% in size
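Compound is pinned into ATP-containing buffer (10 uM ATP, imidazole pH 7.2, 7 mM MgCl2). Kinase-Glo luciferase reagent is then added. Light output is recorded following an 8-min room-temperature incubation.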
SMN2 splice up = qHTS Assay for Enhancers of SMN2 Splice Variant Expression | HEK293 SMN2-luciferase splicing reporter, luminescence, 30-36 h | Potency, µM (doses to about 46.1 µM), inactives show at the top dose activity change, positive = activation, most hits filed as activators | 210,000 tested, 2.8% active | AID 1458, 2008; note: % of control where 0% means no effect; nearly all actives have a fitted effect of over 55% in size
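HEK293 cells carry an SMN2 minigene-luciferase reporter in which exon 7 inclusion puts luciferase in frame. Cells were seeded at 2000 cells/well, attached for 10-12 hours, then exposed to compounds for 30-36 hours at 37C before ONE-Glo luminescence.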
Active calls of the source: *; ? = inconclusive; / = no result given; [ ] = remark or other dose. Calls come from the whole dose curve; as a rule, active = well fitted curve in the direction sought with a large enough effect; inconclusive = small, poorly fitted or top-dose-only effect, or another doubt; inactive = no such curve, though single readings can be large; an effect the other way counts as inactive or inconclusive. Potency is the fitted concentration of half-maximal effect.

SMILES	FLuc modulator	NPC1 promoter act	Rab9 prom act	ELG1 genotox	Luc counter	SMN2 splice up
CC(NC(=O)c1cc(COc2ccccc2)on1)c1nccs1 (stereo unspecified)	4.8µM*	1.4µM*	1.4µM*	8.2µM*	/	/
COc1ccccc1CNC(=O)CCC(=O)N1CC2CCCN2c2ccccc21 (stereo unspecified)	3%	/	/	/	/	/
CSc1ccc(CCNC(=O)Cn2c(C)c3cnn(-c4ccccc4)c(=O)c3c2C)cc1	-1%	/	/	/	/	9%
Cc1ccc(C2/C(=C(\O)c3cnn(-c4ccccc4)c3C)C(=O)C(=O)N2CCN(C)C)o1 (stereo unspecified)	-13%	?	?	0%	0%	-23%
CSc1nnc(NC(=O)C23CC4CC(CC(C4)C2)C3)s1	24µM*	?	?	3%[9.26 µM]	/	/
CCS(=O)(=O)N1CCCc2cc(C(=O)Nc3cc([N+](=O)[O-])ccc3C)ccc21	-14%	/	/	/	/	/
Cc1ccc(NC(=S)N2CCC(c3ccccc3)C2)c(Cl)c1 (stereo unspecified)	1.5µM*	0.5µM*	0.28µM*	2.3µM*	-1%	11µM*
c1ccc(Nc2nc(CSc3ncn[nH]3)cs2)cc1	15µM*	?	?	11%	-1%	-28%
COc1cccc(/C=C/C(=O)OCC(=O)NCc2ccco2)c1OC	-15%	1%	1%	3%	1%	19%
Fc1ccc2nc(C3CCN(Cc4nc(CC5CC5)no4)CC3)[nH]c2c1	-3%	-1%	-2%	-5%	0%	/
Cn1c2ccccc2c2cc(/C=N/NC(=O)c3ccc(N)cc3)ccc21	11µM*	-2%	12%	-14%	/	/
CCOC(=O)c1cc2ccc3ccccc3c2oc1=O	-15%	-10%	0%	4%	/	/
Cc1ccc(NC(=O)c2cc(-c3cc(Cl)ccc3O)n[nH]2)cc1C	-9%	-5%	-4%[1.84 µM]	4%	/	/
CCOc1ccccc1NC1=C(Cl)C(=O)N(c2ccc(OC)cc2)C1=O	0%	3%	-4%	2%	3%	12%
CN(Cc1cccnc1)C(=O)c1ccc2nc(Cc3ccccc3F)oc2c1	24µM*	27%	?	1%[9.26 µM]	/	/
N#C/C(=C(\O)C(=O)O)c1ccc(-c2cccc3ccccc23)cc1	/	/	/	/	-5%[7.66 µM]	-7%[9.22 µM]
Cn1c2ccccc2c2cc(/C=N/NC(=O)c3ccccc3F)ccc21	7.6µM*	-10%	13%	-11%	/	/
Cn1c(=O)c(/C=C/c2ccc(F)cc2)nc2ccccc21	6.7µM*	-30%	-30%	8%	-4%	/
O=C(Nc1ncc(Cc2cccc([N+](=O)[O-])c2)s1)c1ccco1	?	23%	?	18%	0%	/
COc1ccc(Nc2cc(C)nc(N)n2)cc1	?	22%	?	13%	/	/
C=CCn1c(SCC(=O)Nc2cc(C)on2)nc2sc3c(c2c1=O)CCCC3	-1%	-1%	-1%	-1%	-3%	13µM*
CC(C)CCn1cnc2c(sc3nc4c(cc32)CSC(C)(C)C4)c1=O	0.6µM*	1µM*	0.63µM*	?	1%	-5%
FC(F)Sc1ccc(NC(=S)NC2CCCC2)cc1	13µM*	27%	3.2µM*	6%	-2%	?
O=C(Nc1ccc(F)cc1)c1nc2c(nnn2Cc2cccc3ccccc23)c(=O)[nH]1	27µM*	-4%	0%	-1%	/	/
c1ccc(NC2=Nc3cccc4cccc2c34)cc1	15µM*	1%	-2%	14%	-5%	-44%
SMILES	FLuc modulator	NPC1 promoter act	Rab9 prom act	ELG1 genotox	Luc counter	SMN2 splice up
Cc1ccc(-c2nnc(SCCC(=O)N3CCOCC3)o2)cc1	19µM*	21%	26%	8%	0%	14%
CCC(C)c1ccc(O)c(NC(=O)c2cccnc2)c1 (stereo unspecified)	-2%	-1%	1%	-3%	-1%	-3%
CCCCCCCc1ccc(-c2ccc(O)cc2)nc1	19µM*	?	3.2µM*	?	-1%	14µM*
O=C(Nc1nc2ccccc2[nH]1)c1cccc(F)c1	3µM*	?	?	2.9µM*	/	/
O=c1nc2n(c3c1oc1ccccc13)Cc1ccccc1-2	-3%	-11%	-1%	?	6%	-15%
COc1cc(NC(=O)CCc2c(C)nc3c4c(C)cc(C)nc4nn3c2C)cc(OC)c1	0%	/	/	/	/	-3%
Cc1cc(=O)n2c(nc3ccccc32)[nH]1	-19%	-1%	3%	5%	5%	-48%
O=S(=O)(N1CCCCC1)N1CCN(CC(O)COc2ccc3cc(Br)ccc3c2)CC1 (stereo unspecified)	0%	-6%	-12%	1%	0%	-53%
Cc1ccc(/C=N/N2CCN(c3ccccn3)CC2)cc1	9.5µM*	30%	?	?	3%	18%
CN1c2ccccc2C(C)(C)C12C=Nc1c(ccc3ccccc13)O2 (stereo unspecified)	15µM*	-3%	8%	-2%	-3%	-41%
CCCn1c(C)cc(C(=O)COC(=O)c2cc(S(=O)(=O)NCC(C)C)c(Cl)cc2Cl)c1C	9.5µM*	1%	-6%	8%	-3%	?
CCCCc1nc2cc(C(=O)N3CCNC(=O)C3)ccc2o1	-3%	-3%	2%	2%	/	/
CCc1ccccc1NC(=O)Cn1c(=O)n(CCc2ccccc2)c(=O)c2sc3ccccc3c21	0%	/	/	/	/	-7%
Cc1nc(S/C(=C/c2ccc(-c3cc(Cl)ccc3C)o2)C(=O)O)n[nH]1	27µM*	-6%	0%	1%	/	/
CCCn1c(/C=C/c2ccco2)nc2ccccc21	12µM*	20%	19%	1%	-11%	14µM*
Cc1ccc(NC(=O)CN2C(=O)C(c3ccc(C)cc3)=NC23CCCCCC3)cc1	-7%	/	/	/	/	-8%
Cc1cccc(NC(=O)c2ccc3c(c2)OCCO3)n1	9.5µM*	1.4µM*	1.3µM*	?	/	/
COC(=O)C1=C(C(=O)OC)[C@@H]2N(C)c3ccccc3[C@@]23C[C@@H](C(=O)OC)N(S(=O)(=O)c2ccc(OC)cc2)C3=N1	/	/	/	/	-8%[7.66 µM]	9%[9.22 µM]
COc1ccc(SCC(=O)c2cc(C)c(OC(=S)N(C)C)c(C)c2)cc1	17µM*	27%	?	15%	0%	-12%
CCc1ccc(C(=O)NNC(=O)c2ccc(OCC(=O)N3CCOCC3)c(OC)c2)cc1	0%	-6%	-12%	0%	/	/
COc1ccc(C(=O)NCCc2c[nH]c3ccccc23)cc1	9.5µM*	2.8µM*	1.6µM*	9.2µM*	/	/
O=S(=O)(NCc1nc2cccnc2n1Cc1ccccc1Cl)c1ccc(F)c(Cl)c1	-10%	/	/	/	/	/
CCCC(=O)Nc1ccc(NC(=O)c2ccco2)cn1	?	27%	?	?	/	/
CC(C)CS(=O)(=O)c1oc(-c2ccc(F)cc2)nc1S(=O)(=O)c1ccccc1	-8%	/	/	/	/	12%
O=C(Nc1cc(C(F)(F)F)ccc1Cl)c1cc(-c2ccc3c(c2)OCCO3)on1	1.7µM*	/	/	/	/	/
Cc1ccc(CNC(=O)c2cnc(N3CCCCC3)c3ccccc23)cc1	-13%	/	/	/	/	/
CCCN1C(=O)C2(c3ccccc31)c1c(oc3ccc(C)cc3c1=O)C(=O)N2CCOC (stereo unspecified)	4%	/	/	/	/	12%
